# According to PubChem BioAssay (NCATS):
# Records with an inconclusive call do not appear. Calls of active or inactive are those of the source. Calls follow the shape of the dose curve; as a rule, active = well fitted curve in the direction sought with a large enough effect; inconclusive = small, poorly fitted or top-dose-only effect, or another doubt; inactive = no such curve, though single readings can be large; an effect the other way counts as inactive or inconclusive.
# What was measured:
# [1] = biological target: Nicotinamide N-methyltransferase (Homo sapiens) (UniProt P40261); assay: Confirmatory Screen for Target Class Profiling of Small Molecule Inhibitors of Methyltransferases (AID 1745852); conditions: MTase-Glo luminescence, SAH detection, recombinant enzyme; measured here: NNMT max response; stronger effect = lower value
# Nicotinamide N-methyltransferase (Homo sapiens), sequence (P40261 whole entry, looked up): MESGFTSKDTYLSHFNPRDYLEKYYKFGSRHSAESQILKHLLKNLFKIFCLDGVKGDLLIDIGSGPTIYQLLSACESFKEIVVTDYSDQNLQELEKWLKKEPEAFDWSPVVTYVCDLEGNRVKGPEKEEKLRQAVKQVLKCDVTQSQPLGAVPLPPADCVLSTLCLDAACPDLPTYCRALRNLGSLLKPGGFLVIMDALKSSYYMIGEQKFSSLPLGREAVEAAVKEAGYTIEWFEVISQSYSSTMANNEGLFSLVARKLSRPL
# [2] = biological target: Phenylethanolamine N-methyltransferase (Homo sapiens) (UniProt P11086); assay: as above; conditions: MTase-Glo luminescence, SAH detection, recombinant enzyme; measured here: PNMT max response; stronger effect = lower value
# Phenylethanolamine N-methyltransferase (Homo sapiens), sequence (P11086 whole entry, looked up): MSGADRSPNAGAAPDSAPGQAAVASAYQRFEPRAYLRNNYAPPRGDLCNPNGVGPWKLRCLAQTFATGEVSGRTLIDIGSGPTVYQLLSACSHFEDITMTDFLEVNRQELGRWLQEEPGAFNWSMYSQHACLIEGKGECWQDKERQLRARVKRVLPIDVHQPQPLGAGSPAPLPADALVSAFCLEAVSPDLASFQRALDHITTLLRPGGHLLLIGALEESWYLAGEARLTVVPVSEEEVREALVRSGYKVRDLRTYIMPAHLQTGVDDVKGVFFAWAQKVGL
# [3] = biological target: Metallo-beta-lactamase type 2 (Klebsiella pneumoniae) (UniProt C7C422); assay: qHTS to identify inhibitors of the New Delhi Metallo-beta-lactamase (NDM): assay validation screen against the NCATS LOPAC Collection (AID 1794843); conditions: NDM-1 enzyme, nitrocefin hydrolysis, absorbance 485 nm; series mostly up to 38.4 µM;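 also: nitrocefin turnover by NDM-1 measured as 485 nm absorbance at plateau; % is scaled to controls: 0 for no effect and ±100 for the full control effect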
# Metallo-beta-lactamase type 2 (Klebsiella pneumoniae), sequence (C7C422 whole entry, looked up): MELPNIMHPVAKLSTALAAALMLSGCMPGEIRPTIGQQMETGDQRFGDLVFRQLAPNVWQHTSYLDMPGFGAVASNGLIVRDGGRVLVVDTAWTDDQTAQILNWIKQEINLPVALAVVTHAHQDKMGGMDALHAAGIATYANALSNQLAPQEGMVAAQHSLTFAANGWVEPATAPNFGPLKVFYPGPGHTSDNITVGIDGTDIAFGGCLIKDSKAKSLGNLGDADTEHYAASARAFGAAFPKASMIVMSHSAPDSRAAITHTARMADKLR
# How it was run: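 Enzyme 2 nM final, 50 mM HEPES pH 7.0, 1 uM ZnSO4, 0.01% Tween20; cpds in DMSO, preincub w/ enzyme; + nitrocefin (50 uM stock); A485 at plateau; no-enzyme column as blank.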
# [4] = Viability counterscreen for antagonist of constitutive androstane receptor (CAR) against the NCATS DSHEA and TCM libraries (AID 1794837); conditions: CAR reporter cell line viability counterscreen, qHTS; series mostly up to 40 µM;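 also: compound exposure lasted 24 h before viability reading; 0% is about no effect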
# Description: (§1) Assay Development and Screening Technology Laboratory (ADST)
# (§2) National Center for Advancing Translational Sciences (NCATS), Rockville, MD
# (§3) National Institute of Health (NIH), Bethesda, Maryland
# Dietary Supplements and Natural Products have minor oversight of their safety and efficacy. We assembled a collection of Dietary Supplements and Natural Products (DSNP) as well as Traditional Chinese Medicinal (TCM) Plant extracts, which were screened against an in vitro panel of assays, including a liver cytochrome p450 enzyme panel, CAR/PXR signaling pathways, and P-gp transporter assays, to assess their activity. This pipeline facilitated the interrogation of Natural Product-Drug Interaction (NaPDI) through prominent metabolizing pathways. In addition, we compared the activity profiles of the DSNP/TCM substances with those of an approved drug collection. […] Overall, we highlight four significant bioactivity profiles (measured by p-values) as examples of this prediction. […]
# 8; Detector 1; Fluorescence intensity; ViewLux plate reader (excitation 405 nm, emission 540 nm). […]
# 11; Detector 2; Luminescence intensity; ViewLux. […]
# 8. Fluorescence intensity (Ex/Em = 405 nm/540 nm) is obtained using the ViewLux plate reader to determine cell viability. […]
# 10. Luminescence intensity is read using the ViewLux detector. […]
# [5] = Viability counterscreen for agonist of constitutive androstane receptor (CAR) against the NCATS DSHEA and TCM libraries (AID 1794838); conditions: HepG2 cell viability counterscreen, CAR agonist assay, co-treated with 0.75 µM CAR antagonist; series mostly up to 40 µM;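 also: HepG2 cells with CYP2B6 reporter and hCAR plus 0.75 µM PK11195 antagonist; 0% is about no effect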
# How it was run: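 HepG2-CYP2B6-hCAR cells (2,500/well) treated 24 h at 37C with compounds plus 0.75 uM PK11195; viability read by CellTiter-Fluor fluorescence, Ex/Em 405/540 nm.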
# [6] = HepG2 viability counterscreen (readout 2: ATP content) against the NCATS DSHEA and TCM libraries (AID 1794840); conditions: ATP content luminescence; series mostly up to 27.3 µM; also: 0% is about no effect
# How it was run: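 HepG2 cells, 1,000/well, attached ~4 h, then exposed ~24 h at 37C to substances. Protease activity read by fluorescence of 25 uM GF-AFC (Ex/Em 380/510 nm) after 30 min; ATP then by CellTiter-Glo luminescence.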
# [7] = HepG2 viability counterscreen (readout 1: protease activity) against the NCATS DSHEA and TCM libraries (AID 1794841); conditions: qHTS concentration series; series mostly up to 27.3 µM;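 also: cells exposed to compounds for about 24 h before the protease read; 0% is about no effect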
# Description: as §1, §2, §3
# Dietary Supplements and Natural Products have minor oversight of their safety and efficacy. We assembled a collection of Dietary Supplements and Natural Products (DSNP) as well as Traditional Chinese Medicinal (TCM) Plant extracts, which were screened against an in vitro panel of assays, including a liver cytochrome p450 enzyme panel, CAR/PXR signaling pathways, and P-gp transporter assays, to assess their activity. This pipeline facilitated the interrogation of Natural Product-Drug Interaction (NaPDI) through prominent metabolizing pathways. In addition, we compared the activity profiles of the DSNP/TCM substances with those of an approved drug collection. Many of the approved drugs have well-annotated mechanisms of action (MOA) while the MOAs for most of the DSNP and TCM samples remain unknown. Based on the premise that compounds with similar activity profiles tend to share similar targets or MOA, we clustered the library activity profiles to identify overlap with the NCATS Pharmaceutical Collection to predict the MOAs of the DSNP/TCM substances. Overall, we highlight four significant bioactivity profiles (measured by p-values) as examples of this prediction. In addition, to assess broad cytotoxicity, we employed screening against a HepG2 cell line.
# To this end, we profiled both collections for potential CAR and/or PXR activity, employing a previously published 1536-well qHTS assay. […]
# 7; Read 1; Fluorescence; EnVision plate reader excitation 380 nm, emission 510 nm. […]
# 11; Read 2; Luminescence; ViewLux plate reader. […]
# 7. After incubation, plates were read for fluorescence intensity (Ex/Em = 380 nm/510 nm) on an EnVision detector (PerkinElmer, Shelton, Connecticut).
# 8. Once the detection for fluorescence was completed, plates were dispensed with 3 uL of CellTiter-Glo (Promega, Madison, WI). […]
# 11. Plates were then read for luminescence intensity on a ViewLux detector. […]
# [8] = NCATS anti-infectives library activity on HEK293 viability as a counter-qHTS vs the C. elegans viability qHTS (AID 1745854); conditions: HEK293 viability counter-screen; series mostly up to 41.8 µM; also: % is scaled to controls: 0 for no effect and ±100 for the full control effect
# How it was run: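 CellTiter-Glo luminescence, read on a CCD imager, scored viability of HEK293 cells after 24 hr compound exposure at 37C. Library tested in several concentrations, 1:5 steps, up to 41.7 uM; digitonin served as control.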
compound,measurement,setting,value
COc1ccc(Br)cc1S(=O)(=O)NC(=O)/C=C/c1ccccc1Cc1ccc2ccccc2c1,activity,[1],-14.5%
same,activity,[2],0.509%
same,Potency,[3],inactive
CN1CCc2cccc3c2C1Cc1ccc(O)c(O)c1-3 (stereo unspecified),activity,[1],0.623%
same,activity,[2],3.44%
same,Potency,[3],inactive
Oc1ccc(C2CNCc3sccc32)cc1O (stereo unspecified),activity,[1],-8.32%
same,activity,[2],0.43%
same,Potency,[3],inactive
O=C(O)CNC(=O)C(CS)Cc1ccccc1 (stereo unspecified),activity,[1],2.86%
same,activity,[2],8.57%
same,Potency,[3],inactive
O=C1NCc2c1c1c3ccccc3[nH]c1c1[nH]c3ccccc3c21,activity,[1],-25.9%
same,activity,[2],-28.7%
same,Potency,[3],inactive
CC(C)(C)c1ccc(S(=O)(=O)/C=C/C#N)cc1,activity,[1],-4.25%
same,activity,[2],5.53%
same,Potency,[3],inactive
Oc1cc2c(cc1O)CN(C(=S)NCCc1ccc(Cl)cc1)CCC2,activity,[1],-17.6%
same,activity,[2],0.243%
same,Potency,[3],inactive
C[S+](CC[C@H](N)C(=O)O)C[C@H]1O[C@@H](n2cnc3c(N)ncnc32)[C@H](O)[C@@H]1O (stereo partly specified),outcome,[4],inactive
same,outcome,[5],inactive
same,outcome,[6],inactive
same,outcome,[7],inactive
CNc1ncnc2c1ncn2[C@@H]1O[C@H](CO)[C@@H](O)[C@H]1O,outcome,[8],inactive
same,Potency,[3],inactive
COc1ccccc1CNCCCCCCNCCCCCCCCNCCCCCCNCc1ccccc1OC,activity,[1],-17.7%
same,activity,[2],2.9%
same,Potency,[3],inactive
N.N.N.N.N.N.N.N.N.N.N.N.N.N.O.O.[Ru+4].[Ru+5].[Ru+5],activity,[1],-45.3%
same,activity,[2],-7.59%
O=C(O)CC[C@@H](C(=O)O)N1C(=O)c2ccccc2C1=O,activity,[1],-12.9%
same,activity,[2],-4.01%
same,Potency,[3],inactive
N=c1ccn2c(n1)O[C@H]1[C@H](O)[C@@H](CO)O[C@H]12,outcome,[8],inactive
same,Potency,[3],inactive
O=C(c1cc(O)c(O)c([N+](=O)[O-])c1)c1ccccc1F,activity,[1],-15.6%
same,activity,[2],-23.2%
same,Potency,[3],inactive
COc1ccc(/C=C2\COc3ccc(C)cc3C2=O)cc1O,activity,[1],-20.1%
same,activity,[2],4.48%
same,Potency,[3],inactive
Fc1ccc(C(OCCCc2cnc[nH]2)c2ccc(F)cc2)cc1,activity,[1],-23.2%
same,activity,[2],-0.346%
same,Potency,[3],inactive
CC(C)(C=O)Cc1cc(C(C)(C)C)c(O)c(C(C)(C)C)c1,activity,[1],-8.99%
same,activity,[2],-4.11%
same,Potency,[3],inactive
OCC1O[C@H]([S-])[C@H](O)[C@@H](O)[C@@H]1O.[Au+] (stereo partly specified),activity,[1],-21.4%
same,activity,[2],-1.84%
COc1cc(OC)c(/C=C2/C(=O)Nc3ccccc32)c(OC)c1,activity,[1],-28.2%
same,activity,[2],-34.5%
same,Potency,[3],inactive
Oc1cc(O)cc(/C=C/c2ccc(O)c(O)c2)c1,activity,[1],-18.4%
same,activity,[2],-8.17%
same,Potency,[3],inactive
COc1ccc(NC(=O)/C=C/c2ccc(Cl)cc2)cc1,activity,[1],-60.9%
same,activity,[2],-10.5%
same,Potency,[3],inactive
COc1cc(/C=C/C(=O)CC(=O)/C=C/c2ccc(O)c(OC)c2)ccc1O,activity,[1],-4.44%
same,activity,[2],9.5%
same,outcome,[8],inactive
COC1=C(OC)C(=O)c2ccccc2C1=O,activity,[1],-23.6%
same,activity,[2],-70.6%
same,Potency,[3],inactive
